Hit rate of the full screen: of about 420,000 compounds, about 64,000 (15%) were called active. Inconclusive results (about 27%) are left out. A selection follows. Where a call stands in place of a potency, no number is given. Unmarked numbers belong to inactive results. Calls follow the shape of the dose curve; as a rule, active = well fitted inhibition curve with a large enough effect; inconclusive = small, poorly fitted or top-dose-only effect; inactive = flat fitted curve, though single readings scatter.
Assay: qHTS for Inhibitors of human tyrosyl-DNA phosphodiesterase 1 (TDP1): qHTS in cells in absence of CPT; also: nearly all actives have a fitted effect of over 55% in size
Conditions: DT40 Tdp1-/- hTDP1 cells, no CPT, ATP luminescence, 48 h; activity change, negative = growth inhibition: at 46.2 µM (top of the series)
Procedure, shortened: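 Chicken DT40 Tdp1-/- cells stably complemented with human TDP1 were seeded at 400 cells/well with DMSO in place of 20 nM camptothecin. After compound pinning, cells grew at least 48 hr at 37 °C; viability read by CellTiter-Glo luminescence.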
Potency is read from the fitted curve at half-maximal effect.

SMILES | Potency | activity change, negative = growth inhibition
O=C(O[C@H]1[C@H](Cc2ccccc2)NS(=O)(=O)[C@H]2C[C@@H]3C=C[C@]12O3)c1ccc([N+](=O)[O-])cc1 | inactive | 
CC(C)Oc1ccc(CCC(=O)NNC(=S)NCc2ccccc2)cc1 | inactive | 
CCn1c(SCC(=O)Nc2nccs2)nnc1-c1ccco1 | inactive | 
C#CCCCCCCCCCCCCCCCC(=O)O | inactive | 
O=C(c1cnccn1)N1CCN(S(=O)(=O)c2cccc(Cl)c2)CC1 | inactive | 
CC(C)C[C@@H](COCc1ccc(Cl)cc1)N1CCN(C(=O)c2ccc(Cl)cc2Cl)CCC1=O | 16.4 µM (active) | 
C=C1C(=O)C23C(O)C1CCC2[C@]12COC3(O)C(O)C1C(C)(C)CC[C@H]2O (stereo partly drawn) | 6.51 µM (active) | 
COc1ccccc1Oc1nc(-c2cccnc2)nc2ccccc12 | 20.6 µM (active) | 
CC(Oc1ccccc1)C(=O)N[C@@H]1C(=O)N2[C@@H]1SC(C)(C)[C@@H]2C(=O)O (stereo partly drawn) |  | -3.68% [at 21.1 µM]
O=C(COC(=O)c1cccc(Cl)c1Cl)NC1CCCCCC1 | inactive | 
O=C(Cc1c(F)cccc1Cl)Nc1ccc(-n2cnnn2)cc1 | inactive | 
Cc1ccsc1CNn1cnnc1SCc1ccccc1F | inactive | 
CCCN1C(=O)C(NS(=O)(=O)c2ccc(N)cc2)(C(F)(F)F)C(C(=O)OC)=C1C (stereo not drawn) | inactive | 
CCOC(=O)N1CCN(C(=O)CN(c2ccc(C)c(C)c2)S(=O)(=O)c2ccccc2)CC1 | inactive | 
CC(=O)c1c(N2CCOCC2)nc(=S)n(-c2cc(C)ccc2C)c1C | inactive | 
CCOC(=O)C1=CCC(c2ccc(F)cc2)N(S(=O)(=O)c2ccc(C)cc2)C1 (stereo not drawn) | 18.4 µM (active) | 
COc1ccc(-c2noc(CSc3nc4ccc(C)cc4[nH]3)n2)cc1 | 11.6 µM (active) | 
CC(=O)N(C)c1ccc(NC(=O)Nc2cccc3ccccc23)cc1 | inactive | 
Cc1cc(C)nc(SCc2nnc(SCC(=O)Nc3ncc(C)s3)n2Cc2ccco2)n1 | inactive | 
Cc1ccc(C(=O)NNC(=O)c2ccncc2)cc1S(=O)(=O)N1CCCCC1 | inactive | 
COc1cc(/C=C2\CCCc3c2nc2ccccc2c3C(=O)O)cc(Cl)c1O | inactive | 
CCOc1ccc(CN(Cc2ccco2)C(c2cccs2)c2nnnn2C(C)(C)C)cc1 (stereo not drawn) | 16.4 µM (active) | 
COc1ccc(S(=O)(=O)N2CCCCC2)cc1C(=O)NC1CCS(=O)(=O)C1 (stereo not drawn) | inactive | 
O=C(O)c1ccccc1-c1ccccc1C(=O)Nc1ccccc1Br | inactive | 

SMILES | Potency | activity change, negative = growth inhibition
O=C(C1CCN(CC2CCCCC2)CC1)N1CCCC1 | inactive | 
COc1cccc(CNC(=O)Cn2ncn3c(cc4ccccc43)c2=O)c1 | inactive | 
CN(C)c1nccc(NCc2ccccc2)c1C#N | inactive | 
COc1ccc(-c2noc(-c3ccc(N4CCN(c5ccccc5)CC4)c([N+](=O)[O-])c3)n2)cc1OC | 7.31 µM (active) | 
Cc1cccc(C(=O)c2cccc(C)c2)c1 | inactive | 
O=C(C1CCCN(S(=O)(=O)c2ccc([N+](=O)[O-])cc2)C1)N1CCCCC1 (stereo not drawn) | 16.4 µM (active) | 
O=C(NCc1ccccc1Cl)c1csc2c1CCCCC2 | inactive | 
O=C(Cn1c2[n+](c3ccc(C(F)(F)F)cc31)CCCCC2)Nc1c(F)cccc1F | inactive | 
O=C(NC(=S)Nc1ncccn1)c1ccccc1Br | inactive | 
CN1CC(O)c2cc(N=NC(N)=O)c(O)cc21 (stereo not drawn) | inactive | 
Nc1nc(SC23CC4CC(CC(C4)C2)C3)ns1 | inactive | 
CCOC(=O)c1nnn(CC(=O)Nc2cccc(F)c2)c1C(=O)OCC | inactive | 
CC(NC(=S)Nc1ccccc1)C1COc2ccccc2O1 (stereo not drawn) | inactive | 
C=CCNC(=O)CCCOc1cccc(C)c1 | inactive | 
Cc1ccc(NC(=O)C2(N3CCC3=O)CCCCC2)cc1 | inactive | 
Cc1cc(=O)n2nc(N3CCCC(C(=O)NCc4cccc(Cl)c4)C3)sc2n1 (stereo not drawn) | inactive | 
COc1ccc(Cl)cc1N(CC(=O)N/N=C/c1ccc(OCC(N)=O)cc1)S(C)(=O)=O | inactive | 
CCOCCCNC(=O)C(=O)NCCCOCC | inactive | 
N=c1n(Cc2ccc(Cl)cc2)c2ccccc2n1CC(O)c1ccco1 (stereo not drawn) | 5.8 µM (active) | 
Cc1ccc(Cl)cc1NC(=O)COC(=O)C1CCCCC1 | inactive | 
O=C(Nc1cccc(-c2nc3ncccc3o2)c1)c1ccco1 | inactive | 
NN=C(NN=Cc1ccccc1)c1ccccc1 | 20.6 µM (active) | 
Cc1ccc(C(=O)NC(=S)NCc2cccnc2)cc1 | inactive | 
CCn1cc(C(=O)N2CC(C)CC(C)C2)c(=O)c2cc(S(=O)(=O)N3CCCC3)ccc21 (stereo not drawn) | inactive | 

SMILES | Potency | activity change, negative = growth inhibition
O=C(NC(Cc1ccc(O)cc1)C(=O)O)/C(=C/c1ccccc1)NC(=O)c1ccccc1 (stereo not drawn) | inactive | 
CCCCSc1nnc(-c2ccc(NC(=O)CC)cc2)n1C | inactive | 
COc1ccc(N2CCN(C(=O)c3ccc(N4CCCCS4(=O)=O)cc3)CC2)cc1 | inactive | 
CN(Cc1cccc2ncccc12)C(=O)CC1C(=O)NCCN1Cc1ccc(F)cc1 (stereo not drawn) | inactive | 
COc1ccc(Br)cc1C(=O)NC(=S)Nc1cc(-c2nc3ccccc3[nH]2)ccc1C | 14.6 µM (active) | 
CC1CCN(S(=O)(=O)c2ccc3c(c2)N(CC(=O)NCCc2ccccc2)C(=O)CO3)CC1 | 20.6 µM (active) | 
O=C(O)C1CC=CCC1C(=O)Nc1ccccc1C(=O)N1CCN(c2ccccc2)CC1 (stereo not drawn) | 20.6 µM (active) | 
CC1(c2cccc([N+](=O)[O-])c2)CC(C)(C)N(C(=O)c2ccccc2)c2ccccc21 (stereo not drawn) | 18.4 µM (active) | 
O=C(NCc1ccccc1Cl)C1CCCO1 (stereo not drawn) | inactive | 
CCCCOCCCNC(=O)C[C@@H]1C[C@@]2(C(=O)OC)CCCCC=C2N(CCC2=CCCCC2)C1=O | 23.1 µM (active) | 
CCO[C@H]1OC(C(=O)N2CCOCC2)=C[C@@H](c2ccc3c(c2)OCO3)[C@@H]1CCCO | inactive | 
CCc1ccc(N2CC(C(=O)NC3=NCCS3)CC2=O)cc1 (stereo not drawn) | inactive | 
CS(=O)(=O)N1CCc2cc(C(=O)Nc3ccccc3)ccc21 | inactive | 
Cc1cccc(CSc2ccc(-c3cccs3)nn2)c1 | inactive | 
CCOc1cc(/C=C2/C(=N)N3OC(C)=CC3=NC2=O)ccc1OC | inactive | 
Cc1nc(-c2ccc(Cl)cc2)sc1C1(C)CC(c2ccccc2F)=NO1 (stereo not drawn) | inactive | 
COc1cc2c(cc1OC)/C(=C/C(=O)c1ccc(NC(C)=O)cc1)NCC2 | inactive | 
O=C(Nc1cccc(C(=O)O)c1)/C(=C\c1ccccc1)NC(=O)c1ccc(Br)o1 | inactive | 
CCOC(=O)c1ccc[n+](CC(=O)Nc2ccccc2OC(F)F)c1 | inactive | 
O=C(Cc1ccc(-n2c(=O)c3sccc3n(Cc3ccc(F)cc3)c2=O)cc1)NCc1ccco1 | 18.4 µM (active) | 
CCC1=C(C(=O)OC)C(c2cc(OC)ccc2OC)C(C#N)=C(N)O1 (stereo not drawn) | inactive | 
CCN(CC)CCNC(=O)C1c2ccccc2C(=O)N(C)C1c1cn(C)c2ccccc12 (stereo not drawn) | inactive | 
O=C(C1=C(O)C(=O)N(c2ncccn2)C1c1cccs1)c1ccco1 (stereo not drawn) | inactive | 
COc1cc(OC)c(S(=O)(=O)Nc2ccccc2C(=O)O)cc1S(=O)(=O)Nc1ccccc1C(=O)O | inactive | 

SMILES | Potency | activity change, negative = growth inhibition
COc1cc2[nH]c(=S)n(Cc3ccc(C)o3)c(=O)c2cc1OC | inactive | 
Cc1cc(NC(=O)C(C)N2C(=O)c3ccccc3S2(=O)=O)no1 (stereo not drawn) | inactive | 
COc1ccc(-c2noc(CN(C)S(=O)(=O)c3ccc(C)cc3)n2)cc1 | 18.4 µM (active) | 
COc1ccc(Cl)cc1C=CC=Nc1ccc(S(N)(=O)=O)cc1 | 16.4 µM (active) | 
CCCCNC(=O)c1ccc(-n2c(=S)[nH]c3ccccc3c2=O)cc1 | inactive | 
COC(=O)c1cn(C(=O)c2ccc(Cl)cc2)c2ccccc12 | inactive | 
Cc1ccc(C(=O)Nc2nnc(-c3ccncc3)s2)o1 | inactive | 
CC(C)c1nc2cc(C(=O)NC(C)c3cnn(C)c3)ccc2o1 (stereo not drawn) | inactive | 
CCCOc1ccc(Cc2c(O)nc(SC)[nH]c2=O)cc1C | inactive | 
Cc1cc(C(=O)CSc2nc(N)cc(=O)[nH]2)c(C)n1Cc1ccco1 | 0.82 µM (active) | 
O=S(=O)(c1cccc(C(F)(F)F)c1)N1CCN(c2nc(-c3cccs3)nc3ccccc23)CC1 | inactive | 
COc1ccc(C(=O)NCCNc2ccc([N+](=O)[O-])cn2)cc1 | inactive | 
COc1ccc(NC(=O)NC2CC3CCCC(C2)N3Cc2ccccc2)cc1 (stereo not drawn) | inactive | 
C#CCN1CC(C)/C(=N/O)CC1C (stereo not drawn) | inactive | 
Nc1cccc(OCCCCCOc2cccc(N)c2)c1 | 16.4 µM (active) | 
O=C(NCCSc1ccccc1)c1ccco1 | inactive | 
O=c1[nH]c(=O)c2nc3ccccc3nc2[nH]1 | inactive | 
Cc1ccsc1C(=O)NCCc1ccco1 | inactive | 
O=c1[nH]c(N2CCOCC2)nc2ccccc12 | inactive | 
COc1cccc(Nc2ncccc2C(=O)O)c1 | inactive | 
O=C1COc2ccc(C(=O)COC(=O)c3cccnc3Cl)cc2N1 | inactive | 
